Source: the supplement of paper PMC4466140

Each binder was assayed against AgAbp1 (assay: SPOT peptide array binding signal intensity (averaged, normalized) (arbitrary units (background-subtracted, floor 0; scale differs between SH3 domains)); higher = stronger binding of the SH3 domain to the peptide).
Outline: (§1)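 E. coli BL21(DE3) was used to express GST-fused SH3 domains from four yeast species, which were then purified on glutathione Sepharose. These were incubated at 10 μg/ml in TBS-based blocking buffer overnight at 4°C on cellulose membranes carrying synthetic 15-mer peptides, in which cysteines were replaced by serines. Binding signal is the replicate average of normalized, background-subtracted spot intensity, in arbitrary units that differ between domains.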

Binder	SPOT peptide array binding signal intensity
QPQRTAPKPPISAPR	2

These binders were tested against AgBbc1 in the same assay as above.
Outline: as §1

Binder	SPOT peptide array binding signal intensity
QPQRTAPKPPISAPR	170

These binders were tested against AgBem1-D1 in the same assay as above.
Outline: as §1

Binder	SPOT peptide array binding signal intensity
QPQRTAPKPPISAPR	128

The binders below were run against AgBzz1-D1 in the same assay as above.
Outline: as §1

Binder	SPOT peptide array binding signal intensity
QPQRTAPKPPISAPR	51

These binders were tested against AgBzz1-D2 in the same assay as above.
Outline: as §1

Binder	SPOT peptide array binding signal intensity
QPQRTAPKPPISAPR	28

These binders were tested against AgCyk3 in the same assay as above.
Outline: as §1

Binder	SPOT peptide array binding signal intensity
QPQRTAPKPPISAPR	1

Each binder was assayed against AgFus1 in the same assay as above.
Outline: as §1

Binder	SPOT peptide array binding signal intensity
QPQRTAPKPPISAPR	11

These binders were tested against AgHof1 in the same assay as above.
Outline: as §1

Binder	SPOT peptide array binding signal intensity
QPQRTAPKPPISAPR	4.75

Each binder was assayed against AgHse1 in the same assay as above.
Outline: as §1

Binder	SPOT peptide array binding signal intensity
QPQRTAPKPPISAPR	14

These binders were tested against AgLsb1 in the same assay as above.
Outline: as §1

Binder	SPOT peptide array binding signal intensity
QPQRTAPKPPISAPR	0.5

Each binder was assayed against AgLsb4 in the same assay as above.
Outline: as §1

Binder	SPOT peptide array binding signal intensity
QPQRTAPKPPISAPR	≤ 0

Each binder was assayed against AgMyo5 in the same assay as above.
Outline: as §1

Binder	SPOT peptide array binding signal intensity
QPQRTAPKPPISAPR	327

These binders were tested against AgNbp2 in the same assay as above.
Outline: as §1

Binder	SPOT peptide array binding signal intensity
QPQRTAPKPPISAPR	1510

The binders below were run against AgRvs167 in the same assay as above.
Outline: as §1

Binder	SPOT peptide array binding signal intensity
QPQRTAPKPPISAPR	1

These binders were tested against AgSho1 in the same assay as above.
Outline: as §1

Binder	SPOT peptide array binding signal intensity
QPQRTAPKPPISAPR	4

The binders below were run against AgSla1-D1-D2 in the same assay as above.
Outline: as §1

Binder	SPOT peptide array binding signal intensity
QPQRTAPKPPISAPR	≤ 0

Each binder was assayed against AgSla1-D3 in the same assay as above.
Outline: as §1

Binder	SPOT peptide array binding signal intensity
QPQRTAPKPPISAPR	≤ 0

These binders were tested against CaAbp1-D1 in the same assay as above.
Outline: as §1

Binder	SPOT peptide array binding signal intensity
QPQRTAPKPPISAPR	≤ 0

These binders were tested against CaAbp1-D2 in the same assay as above.
Outline: as §1

Binder	SPOT peptide array binding signal intensity
QPQRTAPKPPISAPR	5

What follows are binders tested against CaBbc1 in the same assay as above.
Outline: as §1

Binder	SPOT peptide array binding signal intensity
QPQRTAPKPPISAPR	693

The binders below were run against CaBem1-D1 in the same assay as above.
Outline: as §1

Binder	SPOT peptide array binding signal intensity
QPQRTAPKPPISAPR	73

Each binder was assayed against CaBzz1-D1 in the same assay as above.
Outline: as §1

Binder	SPOT peptide array binding signal intensity
QPQRTAPKPPISAPR	1260

The binders below were run against CaBzz1-D2 in the same assay as above.
Outline: as §1

Binder	SPOT peptide array binding signal intensity
QPQRTAPKPPISAPR	420

These binders were tested against CaCyk3 in the same assay as above.
Outline: as §1

Binder	SPOT peptide array binding signal intensity
QPQRTAPKPPISAPR	0.5

Each binder was assayed against CaFus1 in the same assay as above.
Outline: as §1

Binder	SPOT peptide array binding signal intensity
QPQRTAPKPPISAPR	≤ 0

What follows are binders tested against CaHof1 in the same assay as above.
Outline: as §1

Binder	SPOT peptide array binding signal intensity
QPQRTAPKPPISAPR	0.5

The binders below were run against CaHse1 in the same assay as above.
Outline: as §1

Binder	SPOT peptide array binding signal intensity
QPQRTAPKPPISAPR	≤ 0

What follows are binders tested against CaLsb1 in the same assay as above.
Outline: as §1

Binder	SPOT peptide array binding signal intensity
QPQRTAPKPPISAPR	0.5

The binders below were run against CaLsb4 in the same assay as above.
Outline: as §1

Binder	SPOT peptide array binding signal intensity
QPQRTAPKPPISAPR	≤ 0

What follows are binders tested against CaMyo5 in the same assay as above.
Outline: as §1

Binder	SPOT peptide array binding signal intensity
QPQRTAPKPPISAPR	7.5

The binders below were run against CaNbp2 in the same assay as above.
Outline: as §1

Binder	SPOT peptide array binding signal intensity
QPQRTAPKPPISAPR	1340

What follows are binders tested against CaRvs167 in the same assay as above.
Outline: as §1

Binder	SPOT peptide array binding signal intensity
QPQRTAPKPPISAPR	≤ 0

Each binder was assayed against CaRvs167-3 in the same assay as above.
Outline: as §1

Binder	SPOT peptide array binding signal intensity
QPQRTAPKPPISAPR	1

These binders were tested against CaSho1 in the same assay as above.
Outline: as §1

Binder	SPOT peptide array binding signal intensity
QPQRTAPKPPISAPR	14

What follows are binders tested against CaSla1-D1-D2 in the same assay as above.
Outline: as §1

Binder	SPOT peptide array binding signal intensity
QPQRTAPKPPISAPR	291

What follows are binders tested against CaSla1-D3 in the same assay as above.
Outline: as §1

Binder	SPOT peptide array binding signal intensity
QPQRTAPKPPISAPR	0.5

What follows are binders tested against ScAbp1 in the same assay as above.
Outline: as §1

Binder	SPOT peptide array binding signal intensity
QPQRTAPKPPISAPR	8

These binders were tested against ScBbc1 in the same assay as above.
Outline: as §1

Binder	SPOT peptide array binding signal intensity
QPQRTAPKPPISAPR	268

The binders below were run against ScBem1-D1 in the same assay as above.
Outline: as §1

Binder	SPOT peptide array binding signal intensity
QPQRTAPKPPISAPR	≤ 0

The binders below were run against ScBzz1-D1 in the same assay as above.
Outline: as §1

Binder	SPOT peptide array binding signal intensity
QPQRTAPKPPISAPR	4

The binders below were run against ScBzz1-D2 in the same assay as above.
Outline: as §1

Binder	SPOT peptide array binding signal intensity
QPQRTAPKPPISAPR	15.5

Each binder was assayed against ScCyk3 in the same assay as above.
Outline: as §1

Binder	SPOT peptide array binding signal intensity
QPQRTAPKPPISAPR	≤ 0

What follows are binders tested against ScFus1 in the same assay as above.
Outline: as §1

Binder	SPOT peptide array binding signal intensity
QPQRTAPKPPISAPR	≤ 0

Each binder was assayed against ScHof1 in the same assay as above.
Outline: as §1

Binder	SPOT peptide array binding signal intensity
QPQRTAPKPPISAPR	≤ 0

The binders below were run against ScHse1 in the same assay as above.
Outline: as §1

Binder	SPOT peptide array binding signal intensity
QPQRTAPKPPISAPR	≤ 0

These binders were tested against ScLsb1 in the same assay as above.
Outline: as §1

Binder	SPOT peptide array binding signal intensity
QPQRTAPKPPISAPR	≤ 0

What follows are binders tested against ScLsb2 in the same assay as above.
Outline: as §1

Binder	SPOT peptide array binding signal intensity
QPQRTAPKPPISAPR	≤ 0

Each binder was assayed against ScLsb3 in the same assay as above.
Outline: as §1

Binder	SPOT peptide array binding signal intensity
QPQRTAPKPPISAPR	58

These binders were tested against ScLsb4 in the same assay as above.
Outline: as §1

Binder	SPOT peptide array binding signal intensity
QPQRTAPKPPISAPR	≤ 0

These binders were tested against ScMyo3 in the same assay as above.
Outline: as §1

Binder	SPOT peptide array binding signal intensity
QPQRTAPKPPISAPR	699

Each binder was assayed against ScMyo5 in the same assay as above.
Outline: as §1

Binder	SPOT peptide array binding signal intensity
QPQRTAPKPPISAPR	613

What follows are binders tested against ScNbp2 in the same assay as above.
Outline: as §1

Binder	SPOT peptide array binding signal intensity
QPQRTAPKPPISAPR	2700

Each binder was assayed against ScPex13 in the same assay as above.
Outline: as §1

Binder	SPOT peptide array binding signal intensity
QPQRTAPKPPISAPR	131

The binders below were run against ScRvs167 in the same assay as above.
Outline: as §1

Binder	SPOT peptide array binding signal intensity
QPQRTAPKPPISAPR	≤ 0

What follows are binders tested against ScSho1 in the same assay as above.
Outline: as §1

Binder	SPOT peptide array binding signal intensity
QPQRTAPKPPISAPR	6

Each binder was assayed against ScSla1-D1-D2 in the same assay as above.
Outline: as §1

Binder	SPOT peptide array binding signal intensity
QPQRTAPKPPISAPR	1730

Each binder was assayed against ScSla1-D3 in the same assay as above.
Outline: as §1

Binder	SPOT peptide array binding signal intensity
QPQRTAPKPPISAPR	25.5

These binders were tested against SpAbp1-D1 in the same assay as above.
Outline: as §1

Binder	SPOT peptide array binding signal intensity
QPQRTAPKPPISAPR	2.5

Each binder was assayed against SpBbc1 in the same assay as above.
Outline: as §1

Binder	SPOT peptide array binding signal intensity
QPQRTAPKPPISAPR	10

Each binder was assayed against SpBzz1-D1 in the same assay as above.
Outline: as §1

Binder	SPOT peptide array binding signal intensity
QPQRTAPKPPISAPR	260

The binders below were run against SpBzz1-D2 in the same assay as above.
Outline: as §1

Binder	SPOT peptide array binding signal intensity
QPQRTAPKPPISAPR	14.5

The binders below were run against SpCyk3 in the same assay as above.
Outline: as §1

Binder	SPOT peptide array binding signal intensity
QPQRTAPKPPISAPR	0.5

What follows are binders tested against SpHof1 in the same assay as above.
Outline: as §1

Binder	SPOT peptide array binding signal intensity
QPQRTAPKPPISAPR	≤ 0

The binders below were run against SpHof1-2 in the same assay as above.
Outline: as §1

Binder	SPOT peptide array binding signal intensity
QPQRTAPKPPISAPR	7.5

Each binder was assayed against SpHof1-3 in the same assay as above.
Outline: as §1

Binder	SPOT peptide array binding signal intensity
QPQRTAPKPPISAPR	≤ 0

Each binder was assayed against SpHse1 in the same assay as above.
Outline: as §1

Binder	SPOT peptide array binding signal intensity
QPQRTAPKPPISAPR	≤ 0

The binders below were run against SpLsb1 in the same assay as above.
Outline: as §1

Binder	SPOT peptide array binding signal intensity
QPQRTAPKPPISAPR	≤ 0

These binders were tested against SpLsb4 in the same assay as above.
Outline: as §1

Binder	SPOT peptide array binding signal intensity
QPQRTAPKPPISAPR	27.5

These binders were tested against SpMyo1 in the same assay as above.
Outline: as §1

Binder	SPOT peptide array binding signal intensity
QPQRTAPKPPISAPR	2550

Each binder was assayed against SpNbp2 in the same assay as above.
Outline: as §1

Binder	SPOT peptide array binding signal intensity
QPQRTAPKPPISAPR	22.5

These binders were tested against SpPex13 in the same assay as above.
Outline: as §1

Binder	SPOT peptide array binding signal intensity
QPQRTAPKPPISAPR	1

Each binder was assayed against SpRvs167 in the same assay as above.
Outline: as §1

Binder	SPOT peptide array binding signal intensity
QPQRTAPKPPISAPR	2.33

These binders were tested against SpSla1-D1-D2 in the same assay as above.
Outline: as §1

Binder	SPOT peptide array binding signal intensity
QPQRTAPKPPISAPR	≤ 0

The binders below were run against SpSla1-D3 in the same assay as above.
Outline: as §1

Binder	SPOT peptide array binding signal intensity
QPQRTAPKPPISAPR	≤ 0
